Inconclusive results are not listed. Activity calls are given as the source filed them. Unless noted, calls follow the shape of the dose curve; as a rule, active = well fitted curve in the direction sought with a large enough effect in the repeat runs; inconclusive = weak or mixed curves; inactive = no such curve, though single readings can be large; an effect the other way counts as inactive or inconclusive.
How the values were obtained:
[1] = qHTS assay to identify small molecule agonists of the hypoxia (HIF-1) signaling pathway - cell viability counter screen (AID 1224844; calls by dose curve; also: nearly all actives have a fitted effect of over 50% in size)
Procedure, shortened: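 Cytotoxicity was measured in parallel with the HRE-driven beta-lactamase readout: after 17 hrs of compound exposure at 37C, HRE-bla ME-180 cells received CellTiter-Glo and luminescence was recorded 30 min later.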

[2] = qHTS assay to identify small molecule agonists of H2AX (AID 1224845; active = well fitted activation curve with a large enough effect in the signal ratio in the repeat runs, not every such curve was filed as active; the % refers to the signal ratio)
Procedure, shortened: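 Wild-type CHO-K1 cells plated overnight, then exposed 3 hr at 37C to compounds at 15 concentrations (0.76% DMSO). Lysed, then HTRF anti-pH2AX(S139)-cryptate/anti-H2AX-d2 detection after 24 hr at room temperature; emissions 665 and 620 nm.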

[3] = qHTS assay to identify small molecule agonists of the hypoxia (HIF-1) signaling pathway (AID 1224846; active = well fitted activation curve with a large enough effect in the signal ratio in the repeat runs, not every such curve was filed as active; the % refers to the signal ratio)
Procedure, shortened: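 Compounds from the Tox21 10K library, dissolved in DMSO, are tested for induction of a hypoxia response element–controlled beta-lactamase reporter in ME-180 cells. Exposure lasts 17 hrs at 37C after a 5 hr settling period, followed by CCF4-AM FRET substrate.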

[4] = qHTS assay to identify small molecule agonists of H2AX - cell viability counter screen (AID 1224847; calls by dose curve; also: top concentration of the series differs between compounds; nearly all actives have a fitted effect of over 30% in size)
Procedure, shortened: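 We seed wild-type CHO-K1 cells overnight, treat them for 3 hr at 37C with compounds in 15-concentration series, and quantify remaining viability by CellTiter-Glo luminescence.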

[5] = qHTS RealTime-Glo MT Cell Viability Assay in HepG2 cells - 24 hour (AID 1224867); also: nearly all actives have a fitted effect of over 50% in size
Procedure, shortened: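 Real-time, nonlytic viability: 600 HepG2 cells/well mixed with NanoLuc enzyme plus prosubstrate; 5 h settle, compound (DMSO) added by pintool; luminescence monitored over 40 h at 37 C.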

[6] = qHTS RealTime-Glo MT Cell Viability Assay in HepG2 cells - 40 hour (AID 1224870); also: nearly all actives have a fitted effect of over 50% in size
Procedure, shortened: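 HepG2 cells mixed with RealTime-Glo MT reagents (NanoLuc plus cell-permeant prosubstrate) were seeded at 600 cells/well, incubated 5 h at 37 C/5% CO2, then pinned with compounds in DMSO; nonlytic luminescence tracked viability during 40 h treatment.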

[7] = qHTS assay to identify small molecule antagonists of the estrogen related receptor (ERR) signaling pathway from Tox21 library (AID 1224848); also: nearly all actives have a fitted effect of over 50% in size
Procedure, shortened: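 First, 2,000 ERR cells per well were plated and held 6 h at 37 C/5% CO2. Next, compounds in DMSO were pinned in and left 18 h at 37 C. Finally, ONE-Glo was added and luminescence read after 30 min at room temperature.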

[8] = qHTS assay to identify small molecule agonists of the estrogen related receptor (ERR) signaling pathway from Tox21 library (AID 1224849; calls by dose curve; also: nearly all actives have a fitted effect of over 15% in size); conditions: ERR reporter cell line, ONE-Glo luciferase, 18 h; at 92.4 µM (top of the series) unless noted
Procedure, shortened: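 Cells carrying the ERR reporter were plated and allowed to settle for 6 h, exposed to library compounds for 18 h at 37 C, then lysed with ONE-Glo and luminescence measured.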

[9] = qHTS RealTime-Glo MT Cell Viability Assay in HEK293 cells - 32 hour (AID 1224868)
Procedure, shortened: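 Cells + reagent dispensed (600 cells/well, HEK293) → 5 h at 37 C/5% CO2 → 23 nL compound in DMSO pinned → 40 h at 37 C → luminescence read at 0, 8, 16, 24, 32, 40 h.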

[10] = A CellTox Green Cytotoxicity Assay to monitor cytotoxicity in HEK293 cells - 0 hour (AID 1224869); also: nearly all actives have a fitted effect of over 50% in size
Procedure, shortened: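 Cells (HEK293, 600/well) and dye reagent are dispensed together. After 5 h at 37 C, 23 nL compound is pinned in. Plates stay at 37 C for 40 h with fluorescence read at 0h, 8h, 16h, 24h, 32h and 40h.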
% is scaled to controls: 0 for no effect and ±100 for the full control effect.

CCc1cc(OC)c(C[C@H](C)N)cc1OC
inactive: Potency [1] | outcome [2] | outcome [3] | Potency [4] | Potency [5] | Potency [6]

ClCC1CO1 (centres undefined)
inactive: Potency [1] | outcome [2] | Potency [4] | Potency [7] | activity change, positive = activation [8] -2.49% | Potency [5] | Potency [9] | outcome [10] | Potency [6]

COC(=O)c1ccc(CBr)cc1
inactive: Potency [1] | outcome [2] | outcome [3] | Potency [4] | Potency [5] | outcome [10] | Potency [6]

C/C(=N\NC(=O)Nc1cc(F)cc(F)c1)c1ncccc1C(=O)O
inactive: Potency [1] | outcome [2] | outcome [3] | Potency [4] | Potency [5] | Potency [6]

O=C(O)C(Cl)Br (centres undefined)
inactive: Potency [1] | outcome [2] | outcome [3] | Potency [4] | Potency [5] | outcome [10] | Potency [6]

CC(C)N(Cc1ccccc1)C(=O)C(C)(C)C
inactive: Potency [1] | outcome [2] | outcome [3] | Potency [5] | Potency [9] | Potency [6]

N=C(N)[Se]
inactive: Potency [1] | outcome [2] | outcome [3] | Potency [4] | Potency [5] | Potency [9] | Potency [6]

CC[C@H](O)C(C[C@H](C)N(C)C)(c1ccccc1)c1ccccc1
inactive: Potency [1] | outcome [2] | outcome [3] | Potency [5] | outcome [10] | Potency [6]

— PubChem BioAssay (Tox21)
